DT40 TDP1 no CPT = qHTS for Inhibitors of human tyrosyl-DNA phosphodiesterase 1 (TDP1): qHTS in cells in absence of CPT. DT40 Tdp1-/- hTDP1 cells, no CPT, ATP luminescence, 48 h. Potency, µM (top dose mostly 46.2 µM), for the others: at the highest dose activity change, negative = growth inhibition, actives largely listed as inhibitors. actives 15% (n = 420,000). AID 686978, 2013; also: nearly all actives have a fitted effect of over 55% in size
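Seeded 400 DT40-hTDP1 cells/well (vehicle DMSO, no 20 nM CPT); pinned compounds; ≥48 hr at 37 °C; CellTiter-Glo luminescence as viability measure.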
KB-V1 cytotox = qHTS assay for MDR1-selective chemotherapeutics: Primary screen using the drug-selected MDR subline cells KB-V1; KB-V1 MDR cells viability, CellTiter-Glo, 72 h; Potency, µM (titrated, usually from 46.1 µM), actives largely listed as cytotoxic; actives 3.4% (n = 400,000); AID 1347076, 2019; also: nearly all actives have a fitted effect of over 60% in size
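Following 72 h at 37 degrees C with compound, KB-V1 cell viability was read by CellTiter-Glo luminescence, medium being phenol-red-free DMEM plus 10% FBS; concentration-response parameters came from normalized, curve-fitted qHTS data.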
HT1080-NT tox = qHTS for induction of synthetic lethality in tumor cells producing 2HG: qHTS for the HT-1080-NT fibrosarcoma cell line; HT-1080-NT fibrosarcoma viability, CellTiter-Glo ATP luminescence, 48 h; actives 1.6% (n = 360,000); AID 686970, 2013; Potency, µM (highest dose often 46.1 µM), for inactives: top-dose activity, negative = less viability, usual class: cytotoxic;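 also: NT is the 2HG producing partner of a matched IDH1 knockdown line; 0% = DMSO-treated cells and -100% = media-only wells without cells; nearly all actives have a fitted effect of over 55% in size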
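Fibrosarcoma NT cells, 750 per well in 5% FBS RPMI, were exposed to compound for 48 hours. Viability: CellTiter-Glo luminescence.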
DT40 TDP1 CPT = qHTS for Inhibitors of human tyrosyl-DNA phosphodiesterase 1 (TDP1): qHTS in cells in presence of CPT. chicken DT40 Tdp1-/-;hTDP1 cells + 20 nM CPT, ATP luminescence, 48 h. Potency, µM (doses to about 46.2 µM), for the others: top-dose activity change, negative = growth inhibition, usual class: inhibitors. actives 12% (n = 420,000). AID 686979, 2013; also: nearly all actives have a fitted effect of over 55% in size
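Cell growth measured by CellTiter-Glo luminescence after a minimum 48 h, 37 C compound exposure with 20 nM CPT in Tdp1-knockout DT40 cells stably expressing hTDP1, seeded 400/well; qHTS titration format.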
KB-3-1 cytotox = qHTS assay for MDR1-selective chemotherapeutics: Primary screen using the parental adenocarcinoma cell KB-3-1 | Potency, µM (doses to about 46.1 µM), actives largely listed as cytotoxic | AID 1347075, 2019 | actives 1.4% (n = 400,000) | KB-3-1 viability, CellTiter-Glo ATP luminescence, 72 h; also: nearly all actives have a fitted effect of over 60% in size
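Luminescent ATP read-out (CellTiter-Glo) measures survival of drug-naive KB-3-1 cells after 72 h compound exposure at 37 °C. Titration series was screened from lowest to highest concentration, with DMSO vehicle plates as background controls.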
HT1080 IDH1KD tx = qHTS for induction of synthetic lethality in tumor cells producing 2HG: qHTS for the HT-1080-IDH1KD cell line. Potency, µM (titrated, usually from 46.1 µM), without a hit: at the highest dose activity, negative = toxicity, most hits filed as cytotoxic. actives 2% (n = 360,000). HT-1080 IDH1 knockdown viability, ATP luminescence, 48 h;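 also: 0% = DMSO wells and -100% = cell-free medium wells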
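Cytotoxicity counter-line: IDH1KD HT-1080, 48 h, CellTiter-Glo. Curves classed by r2, magnitude and activity.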
* marks the source's active call; other numbers are inactive results; [ ] = another dose, or the depositor's remark. Most compounds without a hit are left out; they make up all but 19% or so of the library. Calls follow the shape of the dose curve; as a rule, active = well fitted curve in the direction sought with a large enough effect; inconclusive = small, poorly fitted or top-dose-only effect, or another doubt; inactive = no such curve, though single readings can be large; an effect the other way counts as inactive or inconclusive. Unless noted, % is scaled to controls: 0 for no effect and ±100 for the full control effect; potency is read from the fitted curve at half-maximal effect.

What do the screens show for `Nc1nc(-c2cccs2)c(NC(=O)c2ccccc2)s1`?
DT40 TDP1 no CPT: 18µM*; KB-V1 cytotox: inactive; HT1080-NT tox: -29%; DT40 TDP1 CPT: 16µM*; KB-3-1 cytotox: inactive; HT1080 IDH1KD tx: inconclusive

How did CC(CS(=O)(=O)c1ccc2c(c1)NC(=O)CS2)C(=O)N1CCN(c2cccc(Cl)c2)CC1 (centres undefined) do in these assays?
DT40 TDP1 no CPT: inconclusive; KB-V1 cytotox: inactive; HT1080-NT tox: -5%; DT40 TDP1 CPT: 18µM*; KB-3-1 cytotox: 23µM*; HT1080 IDH1KD tx: -9%

How did CCn1ccc2cc(S(=O)(=O)N3CCC(C(=O)NCc4ccc(F)cc4)CC3)ccc21 do in these assays?
DT40 TDP1 no CPT: inconclusive; KB-V1 cytotox: inactive; DT40 TDP1 CPT: inconclusive; KB-3-1 cytotox: inactive

How did Cc1ccc(OCC(=O)Nc2cccc(OCc3cc(=O)n4ccccc4n3)c2)cc1C do in these assays?
DT40 TDP1 no CPT: -10%; DT40 TDP1 CPT: -6%

How did CC(C)[C@H](NC(=O)c1ccccc1F)C(=O)OCC(=O)NC(=O)NC1CCCCC1 do in these assays?
DT40 TDP1 no CPT: -6%; KB-V1 cytotox: inactive; HT1080-NT tox: 1%; DT40 TDP1 CPT: inconclusive; KB-3-1 cytotox: inactive; HT1080 IDH1KD tx: -10%

Results for COc1ccc(/C=C/C(=O)N(C(C)C)C(C)C)cc1Br ?
DT40 TDP1 no CPT: 13µM*; KB-V1 cytotox: inactive; HT1080-NT tox: 12%; DT40 TDP1 CPT: inconclusive; KB-3-1 cytotox: inactive; HT1080 IDH1KD tx: inconclusive

Results for O=C(CN1Cc2ccccc2OC(c2ccccc2F)C1)NC(c1ccccn1)C(F)(F)F (centres undefined) ?
DT40 TDP1 no CPT: inconclusive; DT40 TDP1 CPT: -5%[9.04 µM]

Results for Cc1cccc2cc(C#N)c(NCCNC(=O)c3ccccc3)nc12 ?
DT40 TDP1 no CPT: inconclusive; KB-V1 cytotox: inconclusive; HT1080-NT tox: 13%; DT40 TDP1 CPT: 6%; KB-3-1 cytotox: inactive; HT1080 IDH1KD tx: 5%

What do the screens show for `CCOC(=O)C1=CCN(S(=O)(=O)c2cccc(Cl)c2)C1c1ccc(F)cc1` (centres undefined)?
DT40 TDP1 no CPT: inconclusive; KB-V1 cytotox: inconclusive; HT1080-NT tox: -25%; DT40 TDP1 CPT: inconclusive; KB-3-1 cytotox: inactive; HT1080 IDH1KD tx: inconclusive

How did Cc1ccc(Nc2cc(=O)n(C)c(=O)[nH]2)cc1C do in these assays?
DT40 TDP1 no CPT: inconclusive; KB-V1 cytotox: inactive; HT1080-NT tox: -4%; DT40 TDP1 CPT: inconclusive; KB-3-1 cytotox: inactive; HT1080 IDH1KD tx: 2%

Results for CC1(C)[C@H]2CC[C@]1(C)[C@H](O)C2 ?
DT40 TDP1 no CPT: -8%; DT40 TDP1 CPT: 10%

What do the screens show for `CC(=O)C1=C(O)C(=O)N(c2ccc(Br)cn2)C1c1ccc(Br)cc1` (centres undefined)?
DT40 TDP1 no CPT: inconclusive; KB-V1 cytotox: inconclusive; HT1080-NT tox: inconclusive; DT40 TDP1 CPT: inconclusive; KB-3-1 cytotox: 3.7µM*; HT1080 IDH1KD tx: inconclusive

What do the screens show for `C=CCc1cccc(/C=N/NC(=O)C(=O)Nc2ccc(C)cc2)c1O`?
DT40 TDP1 no CPT: 5.2µM*; KB-V1 cytotox: inactive; HT1080-NT tox: -10%; DT40 TDP1 CPT: 3.7µM*; KB-3-1 cytotox: inactive; HT1080 IDH1KD tx: -17%

How did COc1cccc(OCCCCn2c(-c3ccc(Cl)cc3)nc3ccccc3c2=O)c1 do in these assays?
DT40 TDP1 no CPT: -6%; KB-V1 cytotox: inactive; DT40 TDP1 CPT: -13%; KB-3-1 cytotox: inconclusive

Results for CCCCCCCCCCCCCCCC(=O)OCC1OC(n2ccc(N)nc2=O)C(O)C1O (centres undefined) ?
DT40 TDP1 no CPT: 0.65µM*; KB-V1 cytotox: inactive; HT1080-NT tox: -1%; DT40 TDP1 CPT: 0.52µM*; KB-3-1 cytotox: inactive; HT1080 IDH1KD tx: -11%

What do the screens show for `CC1C(=O)N2CCCc3cc(S(=O)(=O)Nc4ccc(Br)cc4F)cc1c32` (centres undefined)?
DT40 TDP1 no CPT: -39%; DT40 TDP1 CPT: inconclusive

How did O=C(NCc1cccnc1)c1cccc(S(=O)(=O)NCc2ccccc2)c1 do in these assays?
DT40 TDP1 no CPT: 2%; KB-V1 cytotox: inactive; HT1080-NT tox: 6%; DT40 TDP1 CPT: 0%; KB-3-1 cytotox: inactive; HT1080 IDH1KD tx: -1%

Results for Cc1cccc(Cn2c(-c3ccc[nH]c3=O)nc3ccccc32)c1 ?
DT40 TDP1 no CPT: 21µM*; KB-V1 cytotox: inactive; HT1080-NT tox: -5%; DT40 TDP1 CPT: inconclusive; KB-3-1 cytotox: inactive; HT1080 IDH1KD tx: -7%

Results for COc1cccc(CNC(=O)C2=C(C)C(=O)OC23CCN(C(C)=O)CC3)c1OC ?
DT40 TDP1 no CPT: -23%; KB-V1 cytotox: inactive; DT40 TDP1 CPT: 1%; KB-3-1 cytotox: inconclusive

Results for O=C(NC1CCCc2ccccc21)C1CCN(c2nnc(-n3cccc3)s2)CC1 (centres undefined) ?
DT40 TDP1 no CPT: inconclusive; KB-V1 cytotox: inconclusive; HT1080-NT tox: -6%; DT40 TDP1 CPT: 23µM*; KB-3-1 cytotox: inactive; HT1080 IDH1KD tx: -14%

What do the screens show for `O=C(CCCC(=O)c1ccccc1)Nc1ccc(O)cc1`?
DT40 TDP1 no CPT: inconclusive; KB-V1 cytotox: inactive; HT1080-NT tox: -2%; DT40 TDP1 CPT: inconclusive; KB-3-1 cytotox: inactive; HT1080 IDH1KD tx: -6%

How did O=C(Cc1ccccc1)NCC(=O)N/N=C/c1ccc(Cl)cc1 do in these assays?
DT40 TDP1 no CPT: -27%; KB-V1 cytotox: inactive; HT1080-NT tox: -2%; DT40 TDP1 CPT: inconclusive; KB-3-1 cytotox: inactive; HT1080 IDH1KD tx: 1%
